Legend:
Assay in all cases: PBM binding z-score (relative to random genomic background probes); higher = stronger binding; sequences stand for … in GC…GCGATTGACAGCGTAGAATGAAGG
[1] = tested on: FXR:RXRa (NR concentration 270 nM, RXRa partner concentration 90 nM)
Summary of the method: (§1)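 Ligand-free nuclear receptor dimers were applied to custom Agilent 4×180K protein-binding microarrays whose double-stranded probes carried direct-repeat seeds, single-nucleotide variants, half-site ablations and random human genomic background sequences in 34-nt variable regions. Incubation lasted 1 h. Binding z-scores were computed against the random background probes from regression-normalized fluorescence.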

[2] = tested on: LXRa:RXRa (NR concentration 270 nM, RXRa partner concentration 90 nM)
Summary of the method: as §1

[3] = tested on: LXRa homodimer (NR concentration 270 nM)
Summary of the method: as §1

[4] = tested on: LXRb:RXRa (NR concentration 270 nM, RXRa partner concentration 90 nM)
Summary of the method: as §1

[5] = tested on: LXRb homodimer (NR concentration 270 nM)
Summary of the method: as §1

[6] = tested on: PPARa:RXRa (NR concentration 270 nM, RXRa partner concentration 90 nM)
Summary of the method: as §1

[7] = tested on: PPARg:RXRa (NR concentration 180 nM, RXRa partner concentration 90 nM)
Summary of the method: as §1

[8] = tested on: PPARg:RXRa 270nM:90nM, anti-RXR (NR concentration 270 nM, RXRa partner concentration 90 nM)
Summary of the method: as §1

[9] = tested on: PPARg:RXRa 30nM:10nM, anti-RXR (NR concentration 30 nM, RXRa partner concentration 10 nM)
Summary of the method: as §1

[10] = tested on: PPARg:RXRa 90nM:30nM, anti-RXR (NR concentration 90 nM, RXRa partner concentration 30 nM)
Summary of the method: as §1

[11] = tested on: PPARg:RXRa DBDmut IVT, anti-RXR (DBD mutation: RXRa K156A/R161A, NR concentration 270 nM, RXRa partner concentration 90 nM)
Summary of the method: as §1

[12] = tested on: PPARg:RXRa IVT, anti-PPARg (NR concentration 270 nM, RXRa partner concentration 90 nM)
Summary of the method: as §1

[13] = tested on: PPARg DBDmut:RXRa IVT, anti-PPARg (DBD mutation: PPARg1 K132A/R137A, NR concentration 270 nM, RXRa partner concentration 90 nM)
Summary of the method: as §1

[14] = tested on: PPARg DBDmut IVT, anti-PPARg (DBD mutation: PPARg1 K132A/R137A, NR concentration 270 nM)
Summary of the method: as §1

[15] = tested on: PPARg homodimer (NR concentration 180 nM)
Summary of the method: as §1

[16] = tested on: PXR:RXRa (NR concentration 270 nM, RXRa partner concentration 90 nM)
Summary of the method: as §1

[17] = tested on: PXR homodimer (NR concentration 270 nM)
Summary of the method: as §1

[18] = tested on: RARa:RXR (NR concentration 270 nM, RXRa partner concentration 90 nM)
Summary of the method: as §1

[19] = tested on: RARa homodimer (NR concentration 270 nM)
Summary of the method: as §1

[20] = tested on: RARb:RXRa (NR concentration 270 nM, RXRa partner concentration 90 nM)
Summary of the method: as §1

Sequence	PBM binding z-score [1]	PBM binding z-score [2]	PBM binding z-score [3]	PBM binding z-score [4]	PBM binding z-score [5]	PBM binding z-score [6]	PBM binding z-score [7]	PBM binding z-score [8]	PBM binding z-score [9]	PBM binding z-score [10]	PBM binding z-score [11]	PBM binding z-score [12]	PBM binding z-score [13]	PBM binding z-score [14]	PBM binding z-score [15]	PBM binding z-score [16]	PBM binding z-score [17]	PBM binding z-score [18]	PBM binding z-score [19]	PBM binding z-score [20]
AGTCAAAGTTCAACTAGGTAACGTAAGATATGCT	7.15	6.16	4.88	4.22	1.72	5.32	7.34	6.67	4.2	6.24	1.28	4.36	2.11	1.11	3.26	5.04	3.96	4.28	2.01	5.16
AGAACGGGGGCACGCTGAGTTGATAGCAGAGTAG	2.62	2.67	0.116	4.87	6.59	4.42	4.48	4.86	2.39	4.05	4.63	6.15	9.13	9.69	2.35	3.72	1.03	2.98	0.451	3.1
GCTAGTTGGGCAGTAAAAGGTCACACACCGGTCG	3.19	4.3	4.34	3.64	0.418	4.28	2.12	3.8	1.65	3.19	0.484	2.09	-0.128	-0.41	4.82	5.1	1.13	6.26	2.32	4.16
AGAATGTGGTTACCAAAGATCAGGGAAACGCTTG	-0.517	0.7	-0.272	-0.139	-0.442	-0.0504	0.469	0.425	0.333	0.271	0.0362	0.248	0.393	0.266	0.264	-0.353	-0.342	-0.178	-0.0425	-0.0731
GCTGCTAGGTCACGTTGGTCAGCTAACGGGTACG	3.59	2.38	0.0398	1.73	-0.378	3.5	3.91	3.87	1.1	2.79	5.22	4.99	0.1	-0.257	1.72	1.74	-0.356	2.81	-0.306	4.18
TGAATGAGGTTAAGGATCAGGGAACGTGGCGTCG	1.99	1.74	-0.343	1.01	0.386	3.28	3.12	4.57	2.71	4.12	1.6	2.61	0.781	-0.105	0.99	1.08	-0.0179	2.08	0.367	2.03
TCTTGTAGATCAATAGAGGTTAAGACAGTGCGCT	0.684	3.16	0.434	1.56	0.045	1.98	0.205	1.48	2.9	2.34	1.86	0.857	0.686	0.616	0.896	2.24	0.168	1.71	0.602	0.993
TGAAAGAGGTTATAAGATCAGGGAACGTTGCAAA	2.03	1.91	-0.395	1.33	-0.331	2.91	1.11	1.46	0.81	1.12	-0.304	0.748	-0.617	0.266	0.0455	0.781	-0.571	1.59	-0.227	1.56
GTACCAAGGTGAATAGGTCGCTGATGAGTAGGCG	0.713	0.531	-0.254	0.0295	-0.695	1.95	1.48	1.74	0.17	1.14	1.89	2.89	-0.721	-0.6	0.508	0.271	-0.637	1.34	-0.0761	2.07
TCATATAGGTAAATGCTAGGTGCAAGTCCGATCT	0.626	0.526	0.11	0.195	0.0143	1.05	0.562	2.08	3.84	2.96	3.77	1.96	1.24	0.918	0.912	0.511	0.449	0.897	0.586	0.263
ATATGTAGGTTACATCCGGGTTATTCAGGCTATG	0.937	3.18	0.529	1.71	0.53	3.59	5.15	4.27	2	3.64	7.44	7.16	4.04	2.37	3.3	1.2	0.531	1.57	0.67	1.35
TCTAGTTGGTCACGGAGGTCACGCACGACGGGTA	3.96	4.14	2.94	3.75	0.74	4.54	4.03	4.7	3.7	4.38	2.9	4.62	1.18	2.02	3.23	4.93	1.26	5.23	1.73	4.33
ACCAGTTGGTCAGCTGAGGTCACACACAATTCGG	4.09	3.33	2.22	3.21	0.296	3.54	1.58	2.14	0.389	1.17	1.19	2.26	0.45	-0.406	2.59	5.42	2.07	4.41	0.742	3.71
ATATGTAGGTTATCGGGTGATTCAGTTTGCGCAT	0.87	1.16	0.949	1.33	0.879	3.39	5.08	5.04	2.59	4.28	7.59	7.22	2.9	2.24	1.51	1.07	1.12	0.995	1.96	1.15
